Where a name gives a salt, the structure may show the parent alone.
Test system: Saccharomyces cerevisiae BY4741 SeMeCo community
Assay: z-score of subpopulation abundance vs DMSO median, subpopulation auxotrophic for L; higher = larger share of this subpopulation than in DMSO controls
Details: 10 µM; 24 h; SM minimal medium; subpopulation (auxotrophy): L
Description: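 Fluorescent four-plasmid SeMeCo (self-establishing metabolically cooperating S. cerevisiae BY4741 community; plasmids pH-mRuby2, pL-mWasabi, pU-eCFP, pM-TagRFP657) was grown 24 h in minimal SM medium with each Selleck FDA-approved drug at 10 µM in 384-well plates. Cells were fixed and imaged by high-content confocal microscopy. For each auxotrophic subpopulation (and the prototroph), a z-score gives the deviation from the DMSO vehicle-control population median.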

SMILES | z-score of subpopulation abundance
CCCCCOc1ccc(-c2cc(-c3ccc(C(=O)N[C@H]4C[C@@H](O)[C@@H](O)NC(=O)[C@@H]5[C@@H](O)[C@@H](C)CN5C(=O)[C@H]([C@H](O)CC(N)=O)NC(=O)[C@H]([C@H](O)[C@@H](O)c5ccc(O)c(OS(=O)(=O)O)c5)NC(=O)[C@@H]5C[C@@H](O)CN5C(=O)[C@H]([C@@H](C)O)NC4=O)cc3)no2)cc1 [Micafungin Sodium] | 5.22
CC[C@H]1OC(=O)[C@H](C)[C@@H](O[C@H]2C[C@@](C)(OC)[C@@H](O)[C@H](C)O2)[C@H](C)[C@@H](O[C@@H]2O[C@H](C)C[C@H](N(C)C)[C@H]2O)[C@](C)(O)C[C@@H](C)/C(=N\OCOCCOC)[C@H](C)[C@@H](O)[C@]1(C)O [Roxithromycin] | -0.94
COc1cc(/C=C/C(=O)N2CCN(CC(=O)N3CCCC3)CC2)cc(OC)c1OC [Cinepazide maleate] | -1.17
CCOC(=O)C1=C(COCCN)NC(C)=C(C(=O)OC)[C@@H]1c1ccccc1Cl [Levamlodipine] | 1.13
CCc1nn(CCCN2CCN(c3cccc(Cl)c3)CC2)c(=O)n1CCOc1ccccc1 [Nefazodone hydrochloride] | 0.67
CC(C)[N+](C)(CCOC(=O)C1c2ccccc2Oc2ccccc21)C(C)C [Propantheline bromide] | -0.57
Nc1ccc(S(=O)(=O)c2ccc(N)cc2)cc1 [Dapson] | 0.59
NC(CO)(CO)CO [Trometamol] | 0.58
CO[C@@]1(NC(=O)C(C(=O)O)c2ccc(O)cc2)C(=O)N2C(C(=O)O)=C(CSc3nnnn3C)CO[C@@H]21 (stereo not given in full) [Latamoxef sodium] | -0.05
CCCCCCCCCC(=O)NC1C(Oc2c3cc4cc2Oc2ccc(cc2Cl)C(OC2OC(CO)C(O)C(O)C2NC(C)=O)C2NC(=O)C(NC(=O)C4NC(=O)C4NC(=O)C(Cc5ccc(c(Cl)c5)O3)NC(=O)C(N)c3ccc(O)c(c3)Oc3cc(O)cc4c3)c3ccc(O)c(c3)-c3c(OC4OC(CO)C(O)C(O)C4O)cc(O)cc3C(C(=O)O)NC2=O)OC(CO)C(O)C1O (stereo not given) [Teicoplanin] | -0.21
Cc1cccc(C)c1NC(=O)C1CCCCN1C (stereo not given) [Mepivacaine] | -0.3
COc1ccc(CN2CCN(C(c3ccc(F)cc3)c3ccc(F)cc3)CC2)c(OC)c1OC [Lomerizine 2HCl] | 0.3
O=C1Nc2ccccc2C1=O [Isatin] | -0.04
Nc1nc2c(ncn2COCCO)c(=O)[nH]1 [Aciclovir] | 1.26
Cc1ccc(C(=O)C(C)CN2CCCCC2)cc1 (stereo not given) [Tolperisone HCl] | -0.42
O=C1CC2(CCCC2)CC(=O)N1CCCCN1CCN(c2ncccn2)CC1 [Buspirone HCl] | 0.76
O=C(NCCN1CCOCC1)c1ccc(Cl)cc1 | 1.75
CN1[C@@H]2CC[C@H]1C[C@@H](OC(c1ccccc1)c1ccccc1)C2 [Benztropine mesylate] | 0.17
CC1(C)S[C@@H]2[C@H](NC(=O)Cc3ccccc3)C(=O)N2[C@H]1C(=O)O [Benzylpenicillin potassium] | 0.24
COc1ccc(C2CNC(=O)C2)cc1OC1CCCC1 (stereo not drawn) [S- (+)-Rolipram] | -0.9

SMILES | z-score of subpopulation abundance
CC1=C(C(=O)OCCN(Cc2ccccc2)c2ccccc2)C(c2cccc([N+](=O)[O-])c2)C(P2(=O)OCC(C)(C)CO2)=C(C)N1 (stereo not given) [Efonidipine] | 0.97
COCCCOc1ccnc(C[S+]([O-])c2nc3ccccc3[nH]2)c1C (stereo not given) [Rebeprazole sodium] | -0.68
Nc1nc(=O)[nH]cc1F [Flucytosine] | -1.32
CO/N=C(\C(=O)N[C@@H]1C(=O)N2C(C(=O)O)=C(CSc3nnnn3C)CS[C@H]12)c1csc(N)n1 [Cefmenoxime hydrochloride] | -0.06
COC(=O)Nc1nc2cc([S+]([O-])c3ccccc3)ccc2[nH]1 (stereo not given) [Oxfendazole] | -1.92
N#C/C(=C1/SC[C@@H](c2ccc(Cl)cc2Cl)S1)n1ccnc1 [Luliconazole] | -1.35
OC(Cn1cncn1)(Cn1cncn1)c1ccc(F)cc1F [Fluconazole] | -0.88
CC[C@H]1OC(=O)[C@H](C)[C@@H](O[C@H]2C[C@@](C)(OC)[C@@H](O)[C@H](C)O2)[C@H](C)[C@@H](O[C@@H]2O[C@H](C)C[C@H](N(C)C)[C@H]2O)[C@](C)(O)C[C@@H](C)C(=O)[C@H](C)[C@@H](O)[C@]1(C)O [Erythromycin] | 1.96
CCN(CC)CC#CCOC(=O)C(O)(c1ccccc1)C1CCCCC1 (stereo not given) [Oxybutynin chloride] | -0.83
CCN1CCC[C@H]1CNC(=O)c1cc(S(N)(=O)=O)ccc1OC [Levosulpiride] | -0.4
CC(Cc1ccc(O)c(O)c1)C(C)Cc1ccc(O)c(O)c1 (stereo not given) [Nordihydroguaiaretic acid (NDGA)] | 0.06
CCC(C)(C)C(=O)O[C@H]1C[C@@H](C)C=C2C=C[C@H](C)[C@H](CC[C@@H]3C[C@@H](O)CC(=O)O3)[C@H]21 [Simvastatin] | -0.13
Clc1ccc2c(N3CCN(CCCN4CCN(c5ccnc6cc(Cl)ccc56)CC4)CC3)ccnc2c1 [Piperaquine phosphate] | 0.02
CC(=O)N1CCN(c2ccc(OCC3COC(Cn4ccnc4)(c4ccc(Cl)cc4Cl)O3)cc2)CC1 (stereo not given) [Ketoconazole] | -0.63
CO[C@@H]1[C@H](OC(=O)/C=C/C=C/C=C/C=C/C(=O)O)CC[C@]2(CO2)[C@H]1[C@@]1(C)O[C@@H]1CC=C(C)C [Fumagillin] | 1.24
Cc1cc(NS(=O)(=O)c2ccc(N)cc2)nc(C)n1 [sulfaisodimidine] | 0.19
O=C(Nc1cc(Cl)cc(Cl)c1O)c1c(O)c(Cl)cc(Cl)c1Cl [Oxyclozanide] | -0.21
CC1(C)S[C@@H]2[C@H](NC(=O)C(C(=O)O)c3ccccc3)C(=O)N2[C@H]1C(=O)O (stereo not given in full) [Carbenicillin disodium] | -0.23
NC1CCN(c2nc3c(cc2F)c(=O)c(C(=O)O)cn3-c2ccc(F)cc2F)C1 (stereo not given) [Tosufloxacin p-Toluenesulfonate Hydrate] | -0.11
C[C@@H](c1nc(-c2ccc(C#N)cc2)cs1)[C@](O)(Cn1cncn1)c1cc(F)ccc1F [Isavuconazole] | -0.71

From the supplement of paper PMC8975748
